Measurements from PubChem BioAssay AID1159580 (chemical genetic matrix, 2015).
About 2,000 (36%) of roughly 5,500 compounds were called active. Inconclusive results (about 18%) are left out. Cut-off read from the data, not from the text of the source: active = normalized growth mostly below about 0.91 (no sharp cut-off); inconclusive = no clear call, values can overlap the other calls; inactive = mostly above about 0.92. This is one part of the list.

Assay: chemical genetic growth profiling, strain panel (AID 1159580);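 note: tested at 20 µM; growth read once vehicle control cultures reached saturation at 30 °C; 1 = growth at the plate median or of vehicle wells; lower values mean less growth of the strain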
Conditions: growth OD

Measured: normalized growth

C=C1C(C)C2C(Cc3ccccc3)NC(=O)C23OC(=O)/C=C/C(O)CCCC(C)C/C=C/C3C1O (stereo unspecified)
inactive: S. cerevisiae deletion strains, locus YAL013W, strain DEP1, stronger effect = lower value 1.01 | S. cerevisiae deletion strains, locus YBR021W, strain FUR4, stronger effect = lower value 1.01 | S. cerevisiae deletion strains, locus YBR229C, strain ROT2, stronger effect = lower value 1 | S. cerevisiae deletion strains, locus YCL029C, strain bik1, stronger effect = lower value 0.997 | S. cerevisiae deletion strains, locus YDL035C, strain GPR1, stronger effect = lower value 1.02 | S. cerevisiae deletion strains, locus YDL074C, strain BRE1, stronger effect = lower value 1.04 | S. cerevisiae deletion strains, locus YDL101C, strain DUN1, stronger effect = lower value 1.01 | S. cerevisiae deletion strains, locus YDL134C, strain PPH21, stronger effect = lower value 1.01 | S. cerevisiae deletion strains, locus YDL185W, strain tfp1, stronger effect = lower value 1 | S. cerevisiae deletion strains, locus YDL192W, strain arf1, stronger effect = lower value 1 | S. cerevisiae deletion strains, locus YDR101C, strain arx1, stronger effect = lower value 0.995 | S. cerevisiae deletion strains, locus YDR150W, strain NUM1, stronger effect = lower value 1.01 | S. cerevisiae deletion strains, locus YDR162C, strain NBP2, stronger effect = lower value 0.998 | S. cerevisiae deletion strains, locus YDR318W, strain mcm21, stronger effect = lower value 1 | S. cerevisiae deletion strains, locus YDR388W, stronger effect = lower value 1 | S. cerevisiae deletion strains, locus YDR502C, strain sam2, stronger effect = lower value 0.996 | S. cerevisiae deletion strains, locus YEL061C, strain CIN8, stronger effect = lower value 1 | S. cerevisiae deletion strains, locus YER110C, stronger effect = lower value 0.997 | S. cerevisiae deletion strains, locus YER155C, strain BEM2, stronger effect = lower value 0.993 | S. cerevisiae deletion strains, locus YER167W, strain BCK2, stronger effect = lower value 1.01 | S. cerevisiae deletion strains, locus YGL078C, strain dbp3, stronger effect = lower value 1 | S. cerevisiae deletion strains, locus YGL086W, strain mad1, stronger effect = lower value 0.988 | S. cerevisiae deletion strains, locus YGL248W, strain PDE1, stronger effect = lower value 0.997 | S. cerevisiae deletion strains, locus YGR078C, strain PAC10, stronger effect = lower value 1.02 | S. cerevisiae deletion strains, locus YGR135W, strain pre9, stronger effect = lower value 0.999 | S. cerevisiae deletion strains, locus YGR229C, strain SMI1, stronger effect = lower value 1.03 | S. cerevisiae deletion strains, locus YGR252W, strain gcn5, stronger effect = lower value 1 | S. cerevisiae deletion strains, locus YHR030C, strain SLT2, stronger effect = lower value 1 | S. cerevisiae deletion strains, locus YHR079C, strain IRE1 (second series), stronger effect = lower value 0.987 | S. cerevisiae deletion strains, locus YHR094C, strain hxt1, stronger effect = lower value 1.01 | S. cerevisiae deletion strains, locus YHR129C, strain ARP1, stronger effect = lower value 0.998 | S. cerevisiae deletion strains, locus YHR200W, strain rpn10, stronger effect = lower value 1 | S. cerevisiae deletion strains, locus YIL066C, strain RNR3, stronger effect = lower value 1.02 | S. cerevisiae deletion strains, locus YIL073C, strain SPO22, stronger effect = lower value 1.06 | S. cerevisiae deletion strains, locus YIL125W, strain kgd1, stronger effect = lower value 0.984 | S. cerevisiae deletion strains, locus YIR030C, strain dcg1, stronger effect = lower value 0.998 | S. cerevisiae deletion strains, locus YJL095W, strain BCK1, stronger effect = lower value 1 | S. cerevisiae deletion strains, locus YJL134W, strain LCB3, stronger effect = lower value 1 | S. cerevisiae deletion strains, locus YJL168C, strain set2, stronger effect = lower value 0.998 | S. cerevisiae deletion strains, locus YJL187C, strain SWE1 (second series), stronger effect = lower value 1.01 | S. cerevisiae deletion strains, locus YJR043C, strain POL32, stronger effect = lower value 1.01 | S. cerevisiae deletion strains, locus YJR075W, strain HOC1, stronger effect = lower value 0.996 | S. cerevisiae deletion strains, locus YKL009W, strain mrt4, stronger effect = lower value 1.01 | S. cerevisiae deletion strains, locus YKL068W, stronger effect = lower value 1 | S. cerevisiae deletion strains, locus YKL085W, strain MDH1 (second series), stronger effect = lower value 0.999 | S. cerevisiae deletion strains, locus YKL085W, strain MDH1, stronger effect = lower value 0.999 | S. cerevisiae deletion strains, locus YKL190W, strain CNB1, stronger effect = lower value 1.01 | S. cerevisiae deletion strains, locus YKR001C, strain vps1, stronger effect = lower value 0.994 | S. cerevisiae deletion strains, locus YLR039C, strain RIC1, stronger effect = lower value 1.01 | S. cerevisiae deletion strains, locus YLR058C, strain SHM2, stronger effect = lower value 1 | S. cerevisiae deletion strains, locus YLR102C, strain apc9, stronger effect = lower value 1.01 | S. cerevisiae deletion strains, locus YLR262C, strain YPT6, stronger effect = lower value 1.02 | S. cerevisiae deletion strains, locus YLR268W, strain sec22, stronger effect = lower value 1 | S. cerevisiae deletion strains, locus YLR330W, strain CHS5, stronger effect = lower value 1.01 | S. cerevisiae deletion strains, locus YLR342W, strain FKS1 (second series), stronger effect = lower value 1.02 | S. cerevisiae deletion strains, locus YLR371W, strain rom2, stronger effect = lower value 1.01 | S. cerevisiae deletion strains, locus YLR418C, strain cdc73, stronger effect = lower value 0.995 | S. cerevisiae deletion strains, locus YML016C, strain PPZ1, stronger effect = lower value 1 | S. cerevisiae deletion strains, locus YML032C, strain rad52, stronger effect = lower value 1 | S. cerevisiae deletion strains, locus YML124C, strain tub3, stronger effect = lower value 0.997 | S. cerevisiae deletion strains, locus YMR078C, strain ctf18, stronger effect = lower value 0.992 | S. cerevisiae deletion strains, locus YMR223W, strain ubp8, stronger effect = lower value 1 | S. cerevisiae deletion strains, locus YMR263W, strain SAP30, stronger effect = lower value 1.01 | S. cerevisiae deletion strains, locus YMR307W, strain GAS1, stronger effect = lower value 1.02 | S. cerevisiae deletion strains, locus YNL067W, strain RPL9B, stronger effect = lower value 1.01 | S. cerevisiae deletion strains, locus YNL128W, strain TEP1, stronger effect = lower value 1.01 | S. cerevisiae deletion strains, locus YNL153C, strain GIM3, stronger effect = lower value 1.02 | S. cerevisiae deletion strains, locus YNL233W, strain BNI4, stronger effect = lower value 0.994 | S. cerevisiae deletion strains, locus YNL250W, strain rad50, stronger effect = lower value 1 | S. cerevisiae deletion strains, locus YNL271C, strain bni1, stronger effect = lower value 0.998 | S. cerevisiae deletion strains, locus YNL298W, strain CLA4, stronger effect = lower value 0.995 | S. cerevisiae deletion strains, locus YNL307C, strain MCK1, stronger effect = lower value 1.01 | S. cerevisiae deletion strains, locus YNL322C, strain KRE1, stronger effect = lower value 1.01 | S. cerevisiae deletion strains, locus YNR052C, strain pop2, stronger effect = lower value 1.01 | S. cerevisiae deletion strains, locus YOL006C, strain TOP1, stronger effect = lower value 1.03 | S. cerevisiae deletion strains, locus YOL012C, strain htz1 0.948 | S. cerevisiae deletion strains, locus YOL147C, strain pex11, stronger effect = lower value 0.997 | S. cerevisiae deletion strains, locus YOR061W, strain CKA2, stronger effect = lower value 1 | S. cerevisiae deletion strains, locus YOR069W, strain VPS5, stronger effect = lower value 1 | S. cerevisiae deletion strains, locus YOR136W, strain idh2, stronger effect = lower value 0.999 | S. cerevisiae deletion strains, locus YOR144C, strain elg1, stronger effect = lower value 1 | S. cerevisiae deletion strains, locus YOR184W, strain ser1, stronger effect = lower value 1.03 | S. cerevisiae deletion strains, locus YOR316C, strain cot1, stronger effect = lower value 1 | S. cerevisiae deletion strains, locus YPL055C, strain LGE1, stronger effect = lower value 1.03 | S. cerevisiae deletion strains, locus YPL241C, strain CIN2, stronger effect = lower value 1.01 | S. cerevisiae deletion strains, locus YPR119W, strain clb2, stronger effect = lower value 0.999 | S. cerevisiae deletion strains, locus YPR141C, strain kar3, stronger effect = lower value 1 | S. cerevisiae deletion strains, locus YPR163C, strain tif3, stronger effect = lower value 1 | S. cerevisiae deletion strains, locus YPR167C, strain met16, stronger effect = lower value 0.999 | S. cerevisiae deletion strains, strain wtn01, stronger effect = lower value 0.995 | S. cerevisiae strains, strain wild type, stronger effect = lower value 1.01
